Several values for one entry are separate records, joined by “and”; a condition that tells them apart may be missing. Equal entries are not always repeated. The campaign covered roughly 5,500 compounds. About 2,000 (36%) were called active. Not shown: some 18% with an inconclusive outcome. Rule as the data show it: active = normalized growth mostly below about 0.91 (no sharp cut-off); inconclusive = no clear call, values can overlap the other calls; inactive = mostly above about 0.92. This is one part of the list.
Experiment: chemical genetic growth profiling, strain panel (AID 1159580);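 also: tested at 20 µM; growth read once vehicle control cultures reached saturation at 30 °C; 1 = growth at the plate median or of vehicle wells; lower values mean less growth of the strain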
Conditions: S. cerevisiae deletion strains, growth OD

Measured: normalized growth

O=C(CCCN1CC=C(n2c(=O)[nH]c3ccccc32)CC1)c1ccc(F)cc1
inactive: locus YAL013W, strain DEP1, active compounds read low 0.99 | locus YAL021C, strain ccr4, active compounds read low 0.958 | locus YAL026C, strain drs2, active compounds read low 0.992 | locus YAL030W, strain snc1, active compounds read low 0.988 | locus YBL061C, strain skt5, active compounds read low 0.989 | locus YBR009C, strain hhf1, active compounds read low 0.979 | locus YBR021W, strain FUR4, active compounds read low 0.953 | locus YBR023C, strain chs3, active compounds read low 0.983 | locus YBR171W, strain sec66, active compounds read low 0.963 | locus YBR229C, strain ROT2, active compounds read low 0.949 | locus YBR231C, strain swc5, active compounds read low 0.953 | locus YBR279W, strain paf1, active compounds read low 0.972 | locus YCL011C, strain gbp2, active compounds read low 0.975 | locus YCL016C, strain dcc1, active compounds read low 1 | locus YCL029C, strain bik1, active compounds read low 0.973 | locus YCL069W, strain vba3, active compounds read low 0.992 | locus YCR088W, strain abp1, active compounds read low 1 | locus YDL005C, strain med2, active compounds read low 0.973 | locus YDL035C, strain GPR1, active compounds read low 0.972 | locus YDL040C, strain nat1, active compounds read low 0.992 | locus YDL074C, strain BRE1, active compounds read low 0.984 | locus YDL101C, strain DUN1, active compounds read low 0.976 | locus YDL134C, strain PPH21, active compounds read low 0.983 | locus YDL185W, strain tfp1, active compounds read low 0.991 | locus YDL192W, strain arf1, active compounds read low 0.983 | locus YDR001C, strain nth1, active compounds read low 0.974 | locus YDR069C, strain doa4, active compounds read low 0.952 | locus YDR101C, strain arx1, active compounds read low 0.983 | locus YDR137W, strain rgp1, active compounds read low 0.993 | locus YDR150W, strain NUM1, active compounds read low 0.968 | locus YDR159W, strain sac3, active compounds read low 0.989 | locus YDR162C, strain NBP2, active compounds read low 0.978 | locus YDR195W, strain ref2 0.936 | locus YDR297W, strain sur2, active compounds read low 0.984 | locus YDR318W, strain mcm21, active compounds read low 0.991 | locus YDR334W, strain swr1, active compounds read low 0.976 | locus YDR335W, strain msn5, active compounds read low 0.979 | locus YDR388W, active compounds read low 0.986 | locus YDR392W, strain spt3, active compounds read low 0.994 | locus YDR502C, strain sam2, active compounds read low 0.968 | locus YEL003W, strain gim4, active compounds read low 0.99 | locus YEL037C, strain rad23, active compounds read low 1 | locus YEL061C, strain CIN8 (second series), active compounds read low 0.981 | locus YEL061C, strain CIN8, active compounds read low 0.985 | locus YER015W, strain faa2, active compounds read low 0.969 | locus YER016W, strain bim1, active compounds read low 1.01 | locus YER110C, active compounds read low 0.957 | locus YER111C, strain swi4, active compounds read low 0.975 | locus YER155C, strain BEM2 (second series), active compounds read low 0.929 | locus YER155C, strain BEM2, active compounds read low 0.996 | locus YER167W, strain BCK2, active compounds read low 0.982 | locus YFR010W, strain ubp6, active compounds read low 0.993 | locus YGL078C, strain dbp3, active compounds read low 0.976 | locus YGL086W, strain mad1, active compounds read low 0.976 | locus YGL167C, strain pmr1, active compounds read low 0.979 | locus YGL173C, strain kem1, active compounds read low 1 | locus YGL227W, strain vid30, active compounds read low 0.953 | locus YGL240W, strain doc1, active compounds read low 0.953 | locus YGL248W, strain PDE1, active compounds read low 0.982 | locus YGL253W, strain hxk2, active compounds read low 0.981 | locus YGR078C, strain PAC10, active compounds read low 0.985 | locus YGR135W, strain pre9, active compounds read low 0.968 | locus YGR229C, strain SMI1, active compounds read low 0.992 | locus YGR252W, strain gcn5, active compounds read low 0.906 | locus YHR013C, strain ard1, active compounds read low 1.01 | locus YHR027C, strain rpn1, active compounds read low 0.977 | locus YHR030C, strain SLT2, active compounds read low 0.991 and 0.98 | locus YHR079C, strain IRE1 (second series), active compounds read low 0.989 | locus YHR079C, strain IRE1, active compounds read low 0.971 | locus YHR094C, strain hxt1, active compounds read low 0.994 | locus YHR129C, strain ARP1, active compounds read low 0.994 | locus YHR142W, strain chs7, active compounds read low 0.983 | locus YHR200W, strain rpn10, active compounds read low 0.99 | locus YIL066C, strain RNR3, active compounds read low 0.971 | locus YIL073C, strain SPO22, active compounds read low 1.02 | locus YIL125W, strain kgd1, active compounds read low 0.99 | locus YIR030C, strain dcg1, active compounds read low 0.972 | locus YJL092W, strain hpr5, active compounds read low 0.984 | locus YJL095W, strain BCK1 (second series), active compounds read low 0.996 | locus YJL095W, strain BCK1, active compounds read low 1.03 and 0.998 | locus YJL115W, strain asf1, active compounds read low 0.975 | locus YJL129C, strain trk1, active compounds read low 0.939 | locus YJL134W, strain LCB3, active compounds read low 0.979 | locus YJL154C, strain vps35, active compounds read low 0.994 | locus YJL164C, strain tpk1, active compounds read low 0.994 | locus YJL166W, strain qcr8, active compounds read low 0.971 | locus YJL168C, strain set2, active compounds read low 0.999 | locus YJL187C, strain SWE1 (second series), active compounds read low 0.978 | locus YJL187C, strain SWE1, active compounds read low 0.988 | locus YJR043C, strain POL32, active compounds read low 0.995 | locus YJR066W, strain TOR1, active compounds read low 0.93
